Laboratory results taken from PubChem BioAssay AID720597 (Broad Institute, 2013).
Potency and affinity values are given separately. The source made the active and inactive calls.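 Rule for the calls: active = fitted half-maximal dose no more than twice the top valid tested dose, for compounds that lower signal; inconclusive = fit invalid, or curve flat with activity between -70 and -30; inactive = potency past limit, curve flat within ±30, or signal increasing.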

molecular target: NAD-dependent protein deacylase sirtuin-5, mitochondrial (Homo sapiens) (UniProt Q9NXA8); test: blockers of sirtuin-5 peptide desuccinylation – biochemical, fluorescence imaging, cherry-pick, set 6, dose response (AID 720597); conditions: Purified SirT5, succinyl-peptide-AMC/trypsin fluorescence; series mostly up to 15 µM;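 note: lower AMC signal can also come from blocking the trypsin step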
Sequence (Q9NXA8 whole entry, looked up): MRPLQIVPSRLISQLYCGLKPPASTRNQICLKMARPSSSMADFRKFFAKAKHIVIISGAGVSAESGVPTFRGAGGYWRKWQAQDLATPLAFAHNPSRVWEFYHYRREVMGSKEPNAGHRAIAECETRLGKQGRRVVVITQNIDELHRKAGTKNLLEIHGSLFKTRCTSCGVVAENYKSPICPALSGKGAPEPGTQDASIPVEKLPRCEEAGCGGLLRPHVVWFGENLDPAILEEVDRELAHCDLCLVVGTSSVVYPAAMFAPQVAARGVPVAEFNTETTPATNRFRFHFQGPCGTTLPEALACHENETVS

outcome, inactive:
C[C@H]1CN([C@@H](C)CO)S(=O)(=O)c2ccc(/C=C/c3ccccc3)cc2O[C@H]1CN(C)C(=O)NC1CCCCC1, C[C@@H]1CN([C@H](C)CO)C(=O)c2cc(NC(=O)NC3CCCCC3)ccc2O[C@@H](C)CCCCO[C@@H]1CN(C)Cc1ccc(Cl)c(Cl)c1, COc1ccccc1NC(=O)N[C@@H]1CC[C@H](CCNS(=O)(=O)c2ccc(Cl)cc2)O[C@@H]1CO, O=C(C[C@H]1CC[C@@H](NS(=O)(=O)c2ccccc2)[C@@H](CO)O1)NCc1ccncn1, CC(=O)N(Cc1cccc(F)c1)C[C@H]1[C@@H](c2ccccc2)[C@@H](CO)N1C(C)=O, CN(C)C(=O)c1cccc(-c2ccc([C@H]3[C@@H](CO)N4CCCCN(S(C)(=O)=O)C[C@H]34)cc2)c1, COc1ccc(S(=O)(=O)N(C)C[C@H]2OCCCC[C@@H](C)Oc3ccc(NS(=O)(=O)c4ccc(C)cc4)cc3C(=O)N([C@@H](C)CO)C[C@@H]2C)cc1, COc1ccc(S(=O)(=O)Nc2ccc3c(c2)C(=O)N([C@H](C)CO)C[C@H](C)[C@H](CN(C)Cc2ccc(Oc4ccccc4)cc2)O3)cc1, Cc1ccc(S(=O)(=O)N(C)C[C@H]2OCCCC[C@H](C)Oc3ccc(NS(=O)(=O)c4ccccc4)cc3C(=O)N([C@@H](C)CO)C[C@@H]2C)cc1, O=C(Nc1cc(F)ccc1F)N1CC(=O)N2[C@@H](CO)[C@@H](c3ccc(C#CC4CCCCC4)cc3)[C@@H]2C1, C[C@@H]1CCCCO[C@H](CN(C)Cc2ccc(C(F)(F)F)cc2)[C@@H](C)CN([C@@H](C)CO)C(=O)c2cc(NS(=O)(=O)c3ccc(F)cc3)ccc2O1
